Screening results from PubChem BioAssay.
AmpC inh det = Promiscuous and Specific Inhibitors of AmpC Beta-Lactamase (assay with detergent). purified AmpC, nitrocefin hydrolysis with detergent. P00811. hit rate 0.09% among 71,000. Potency, µM (highest dose often 28.7 µM), without a hit: at the highest dose activity change, negative = inhibition; active means well fitted curve in the direction sought with a large enough effect; inconclusive means small, poorly fitted or top-dose-only effect; further: on the % scale 0 is the no-effect control and ±100 the full control effect
Target sequence (P00811 whole entry, looked up): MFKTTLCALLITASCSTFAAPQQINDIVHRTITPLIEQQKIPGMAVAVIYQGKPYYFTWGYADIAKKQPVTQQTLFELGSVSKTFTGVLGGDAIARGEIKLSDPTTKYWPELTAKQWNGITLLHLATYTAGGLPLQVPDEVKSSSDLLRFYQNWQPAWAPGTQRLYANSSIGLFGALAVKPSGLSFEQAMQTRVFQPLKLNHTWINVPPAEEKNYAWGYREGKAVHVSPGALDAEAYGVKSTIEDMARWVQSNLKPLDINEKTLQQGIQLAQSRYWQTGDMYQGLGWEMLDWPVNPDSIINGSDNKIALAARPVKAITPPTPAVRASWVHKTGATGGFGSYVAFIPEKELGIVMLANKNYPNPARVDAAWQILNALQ
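E. coli AmpC (5.3 nM) in 20 mM phosphate pH 7.0 with 0.01% Triton X-100, preincubated 15 min RT with compound; nitrocefin (2 uL of 800 uM stock) hydrolysis followed by 480 nm absorbance every 20 s over 4 min.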
AmpC inh no det = Promiscuous and Specific Inhibitors of AmpC Beta-Lactamase (assay without detergent); P00811; AmpC nitrocefin hydrolysis, absorbance 480 nm, no detergent; Potency, µM (highest dose often 28.7 µM), without a hit: top-dose activity change, negative = inhibition; hit rate 1.8% among 71,000; AID 585, 2007; further: % of control where 0% means no effect
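Enzyme, pH 7.0 phosphate. Compound titrations were pre-incubated with AmpC for 15 min at room temperature before nitrocefin (stock 800 uM) addition; product formation was recorded at 480 nm every 20 s for 4 min.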
Prx2 Sm inh = Schistosoma Mansoni Peroxiredoxins (Prx2); AID 448, 2006; S. mansoni Prx2 activity coupled to TGR/GSH (TGR is thioredoxin glutathione reductase), NADPH fluorescence loss, qHTS; Schistosoma mansoni peroxiredoxin 2 (Prx2); Potency, µM; hit rate 0.07% among 65,000
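Purified S. mansoni TGR and Prx2 in pH 7.4 phosphate buffer with EDTA and Tween-20 were preincubated with compounds for 15 min. Further NADPH/GSH was added, then a 2.5 mM H2O2 aliquot initiated turnover, followed kinetically by NADPH fluorescence.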
Anthrax LT inh = qHTS Assay for Anthrax Lethal Toxin Internalization; Cells, anthrax lethal toxin internalization, FRET ratio (460/530); Potency, µM (titrated, usually from 40 µM), for the others: top-dose activity change, negative = inhibition, actives largely listed as inhibitors; hit rate 0.67% among 70,000; further: on the % scale 0 is the no-effect control and ±100 the full control effect; nearly all actives have a fitted effect of over 50% in size
Starred values were filed as active, the others as inactive; ? = inconclusive; nt = no result given; ! = repeats disagree; [ ] = remark or other dose. Compounds with a hit are over-represented: about 2.6% of the library has one in this group of screens. Unless noted, the call rests on the fitted dose curve. Potency means the concentration at half of the fitted maximal effect.

SMILES	AmpC inh det	AmpC inh no det	Prx2 Sm inh	Anthrax LT inh
COc1ccc(C2c3sc(=O)[nH]c3SC3C(=O)N(c4ccccc4)C(=O)C32)cc1 (stereo not given)	11%	4µM*[single pt active]	>57	-16%
CCc1cccc(NC2c3ccccc3C(=O)N2c2cccnc2)c1 (stereo not given)	9%	4µM*[single pt active]	>57	-3%
COc1cccc(-c2ccc3ncnc(NCc4ccccc4OC)c3c2)c1	13µM*	1.3µM*	>57	4µM*
COc1cccc(CNC(=O)c2nnn(CC(=O)Nc3ccc(C)c(C)c3)c2N)c1	2%	-8%	>57	-11%
Cc1c(C(=O)Nc2ccc3c(c2)OCCO3)sc2nc(-c3ccccc3)cn12	-8%	55%	>57	10µM*
CC[C@@H](C)[C@H](NC(=O)OC(C)(C)C)c1nnc(S(=O)(=O)Cc2cc(C)ccc2C)o1	?	?	>57	?
COc1cccc(C(=O)Nc2cccc(-c3nnc(-c4ccccc4)o3)c2)c1	7%	1%	nt	2µM*
Cc1cc(C(=O)NCCN2CCCCC2C)n(-c2ccccc2)n1 (stereo not given)	5%	-14%	>57	-4%
O=C1NC(O)=NC1(c1ccccc1)c1ccccc1	2%	-4%	>57	?
Cc1ccn2c(CCc3nnc4cc(C)ccn34)nnc2c1	-7%[5.75 µM]	-3%[5.75 µM]	>57	-2%[8 µM]
O=C(Nc1ccccc1-c1nc2ccccc2o1)c1ccc2c(c1)OCCO2	5%	-21%	>57	-17%
COc1ccc(NC(=O)C2CCCN(S(=O)(=O)c3cccnc3)C2)c(OC)c1 (stereo not given)	16%	4µM*[single pt active]	>57	-2%
CCOc1ccc(-c2nc(-c3ccc(OC)c(OC)c3)no2)cc1OCC	-2%	25%	>57	nt
COc1ccc(OC)c(C2CC(=O)N3CN(c4cccc(Cl)c4C)CSC3=C2C#N)c1 (stereo not given)	12%	4µM*[single pt active]	>57	?
Cc1sc2nc3ccc(N4CCCC4)nn3c(=O)c2c1C	18%	4µM*[single pt active]	>57	-14%
CC(C)(C)OC(=O)N1CCC(C(N)=O)CC1	12%	4µM*[single pt active]	>57	-13%
O=C(COc1ccccc1)Nc1cccc(-c2nnc(-c3ccccc3)o2)c1	10%	-3%	>57	10µM*
O=c1c(-c2ccc3c(c2)OCCO3)coc2c(CN3CCOCC3)c(O)ccc12	12%	4%	>57	-18%
Oc1ccccc1-c1cc(-c2ccc3c(c2)OCCO3)n[nH]1	12%	-6%	>57	20µM*
c1ccc(-c2cccc(N3CCC4(CCNCC4)CC3)c2)cc1	-3%	113%	>57	10µM*
Cc1cccc(-n2nc3c(c2NC(=O)c2ccc(Br)o2)CSC3)c1	0%	10µM*	>57	?
Cc1ccc(-c2noc(CN3CCC(C(N)=O)CC3)n2)cc1	-2%	-4%	>57	-15%
Cc1ccc2nc(NC(=O)C3CCCN(S(=O)(=O)c4cnc[nH]4)C3)sc2c1 (stereo not given)	3%	2%	>57	?
O=C(Nc1ccc(F)cc1F)c1cc(-c2ccco2)on1	-7%	-13%	>57	-23%
Nc1nc2n(n1)C(c1cccc(Br)c1)CC(c1ccc(F)cc1)N2 (stereo not given)	12%	42%	>57	6%
SMILES	AmpC inh det	AmpC inh no det	Prx2 Sm inh	Anthrax LT inh
Clc1nc(NCCc2ccccc2)c2ncn(-c3ccccc3)c2n1	0%[5.75 µM]	-11%[5.75 µM]	>57	0%[8 µM]
CCOC(=O)C1=C(C)N=c2s/c(=C\c3cccn3C)c(=O)n2C1c1cccc(OC)c1OC (stereo not given)	10%	33%	nt	?
COc1ccc(Br)cc1C1CC(=O)N2CN(C)CSC2=C1C#N (stereo not given)	13%	4µM*[single pt active]	>57	-12%
COc1ncc2nc(-c3cn(C)c4ccccc34)c(=O)n(C)c2n1	0%	23%	>57	?
CCOC(=O)C1=C(C)N=c2s/c(=C/c3ccco3)c(=O)n2C1c1cccc(OC)c1 (stereo not given)	6%	7.9µM*	>57	?
CCCc1cc(C(=O)Nc2cc(Br)ccc2O)no1	6%	16µM*[single pt active]	>57	?
O=C(O)/C(Cc1ccc([N+](=O)[O-])cc1)=N/O	-1%[5.75 µM]	-4%[5.75 µM]	>57	4%[8 µM]
Nc1nnc(COc2ccc(Br)cc2Br)s1	-8%	-23%	>57	2%
C=CCn1c(SCCCC)nc(O)cc1=O	11%	4µM*[single pt active]	>57	-3%
CCOc1cccc(-c2nnc3sc(COc4ccc(C)cc4)nn23)c1	1%	16%	>57	-13%
O=C(NCCc1ccccc1)c1noc2c1CCc1ccccc1-2	-5%	-24%	>57	-11%
CCCCCS(=O)(=O)CCCCCCCCCCn1c(-c2ccc(O)cc2)c(C)c2cc(O)ccc21	nt	nt	nt	5µM*
c1csc(CNc2ncncc2-c2ccc3c(c2)OCO3)c1	9%	9%	>57	-12%
Cc1ccccc1S(=O)(=O)Cc1ccc(C(=O)N2CCN(c3cccc(C)c3C)CC2)o1	-3%	85%	>57	?
COC(=O)C(C)Sc1nnc(Cc2cc(=O)[nH]c(=O)[nH]2)n1-c1cc(C)ccc1C (stereo not given)	14%	2µM*	>57	-5%
CC(=O)Nc1ccc(OC[C@@H](O)CNC(C)C)cc1	2%	31%	>57	3%
CCN(CC)CCNC(=O)c1cc2c(=O)n(C)c3ccccc3c2n1C	9%	?	>57	?
CS(=O)(=O)N(Cc1ccco1)CC(O)Cn1c2ccccc2c2ccccc21 (stereo not given)	3%	87%	>57	10µM*
CC(=O)n1nc(-c2ccco2)nc1SCc1ccccc1	-2%	?	?	7.9µM*
CCCCNC(=O)CS(=O)Cc1nc(-c2ccc(C)cc2)oc1C (stereo not given)	12%	4µM*[single pt active]	>57	-2%
CCNc1ncc2nc(C)c(=O)n(Cc3cccs3)c2n1	-2%	15%	>57	11%
CC(C)CCN1CCc2nc(COc3ccccc3)c3c(c2C1)COC(C)C3 (stereo not given)	nt	nt	nt	-11%[8 µM]
CCC(=O)Nc1c2c(nn1-c1cccc(Cl)c1)CSC2	13%	4µM*[single pt active]	>57	6%
Cc1ccc(S(=O)(=O)Cc2ccc(C(=O)N3CCCCCC3)o2)cc1	15%	49%	>57	-8%
COc1cccc(Cn2c(C3CC3)nc3ccc(NC(=O)c4ccco4)cc3c2=O)c1	-5%	45%	>57	13µM*
C/C(CCN1CCCc2nc(C)c(C)cc21)=N\O[C@@H](C)c1cn([C@@H]2COC[C@@H]2O)nn1	nt	nt	nt	-9%[8 µM]
